Experimental data as given in PubChem BioAssay (NCI).
About 79,000 compounds went through this panel and 15% of them were active in at least one assay; those are over-represented in the sample as a whole. Calls of active or inactive are those of the source. Rule as the data show it: active = growth inhibition above about 70%; inactive = the rest.

Test: NCI Yeast Anticancer Drug Screen. Data for the wt2 strain (AID 169);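 also: 0% = growth of vehicle-treated yeast cultures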
Settings: S. cerevisiae wt2 strain growth inhibition, stronger effect = higher value
Procedure: Growth inhibition of yeast strains with defined genetic alterations is measured as a screen for potential anti-cancer activity. Selected strains with alterations in DNA damage repair or cell cycle control were exposed to compounds and growth inhibition was measured relative to vehicle treated controls. The strain used in this assay is wt2

Measured: growth inhibition

CN(C)/C=C/c1nnc([N+](=O)[O-])s1
active: at 100.0 µM 98%
inactive: at 1.2 µM -1% | at 3.7 µM -1% | at 11.0 µM -2% | at 33.0 µM 7%

Cc1ccc2nc(-c3cccc([N+](=O)[O-])c3)oc(=O)c2c1
inactive: at 1.2 µM -22% | at 3.7 µM -19% | at 11.0 µM -26% | at 33.0 µM -32% | at 100.0 µM -24%

Cc1cc(-c2cc(C)c(O)c(C(C)(C)C)c2)cc(C(C)(C)C)c1O
inactive: at 1.2 µM -32% | at 3.7 µM -18% | at 11.0 µM -17% | at 33.0 µM 4% | at 100.0 µM 66%

COc1cc(/C=C2\NC(=O)N(/C=C3\C(=O)Oc4ccccc4C3=O)C2=O)ccc1O
inactive: at 1.2 µM -1% | at 3.7 µM 0% | at 11.0 µM 7%
active: at 33.0 µM 87% | at 100.0 µM 98%

O=C1c2ccccc2C(=O)c2cc(CCl)ccc21
inactive: at 1.2 µM 3% | at 3.7 µM 7% | at 11.0 µM 8% | at 33.0 µM 12% | at 100.0 µM 12%

COc1cc(/C=N/Nc2nnc3c4ccccc4c4ncccc4c3n2)cc(OC)c1OC
inactive: at 1.2 µM -5% | at 3.7 µM -1% | at 11.0 µM -2% | at 33.0 µM -3% | at 100.0 µM -4%

CN(C)c1ccc(C2CC(C)(O)Oc3cc4c(cc32)OCO4)cc1 (stereo not given)
inactive: at 1.2 µM -1% | at 3.7 µM -2% | at 11.0 µM -1% | at 33.0 µM 7% | at 100.0 µM 46%

O=C1N=C2SC=C(NC(=S)Nc3ccccc3)N2NC12c1ccccc1-c1ccccc12
active: at 33.0 µM 76% | at 100.0 µM 90%
inactive: at 1.2 µM 2% | at 3.7 µM 4% | at 11.0 µM 23%
